Results from PubChem BioAssay AID1508611 (The Scripps Research Institute Molecular Screening Center, 2020).
The whole screen tested about 6,700 compounds, of which about 20 (0.3%) were called active.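 How the source made its calls: active means mean percent activation in the counterscreen above 29.09%; inactive means the rest.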 Only a selection was taken, and actives are over-represented in it overall.

Biological target: Glucose-dependent insulinotropic receptor (Homo sapiens) (UniProt Q8TDV5)
Assay: off-target GPR119 activation – cell-based, PathHunter beta-arrestin, luminescence, triplicate, counter-screen for GPR151 activator project (AID 1508611)
Conditions: GPR119 PathHunter beta-arrestin cells, 90 min, at 11.2 µM, hits give high values, 0 = compound-well median, 100 = enzyme-acceptor control

Glucose-dependent insulinotropic receptor (Homo sapiens), sequence (Q8TDV5 whole entry, looked up): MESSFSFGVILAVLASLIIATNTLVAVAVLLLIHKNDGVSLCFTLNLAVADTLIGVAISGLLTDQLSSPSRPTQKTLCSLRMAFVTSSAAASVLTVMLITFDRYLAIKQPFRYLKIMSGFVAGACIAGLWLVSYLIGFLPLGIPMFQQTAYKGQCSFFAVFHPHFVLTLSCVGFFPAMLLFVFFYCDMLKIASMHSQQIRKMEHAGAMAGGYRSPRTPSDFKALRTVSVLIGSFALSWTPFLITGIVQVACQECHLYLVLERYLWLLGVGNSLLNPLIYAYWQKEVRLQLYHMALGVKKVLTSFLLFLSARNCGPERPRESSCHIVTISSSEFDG

SMILES	activation
COCCn1c(C)cc(C(=O)CSc2nnc(-c3ccccc3)o2)c1C	0.76% (inactive)
Cn1c(=O)c2c(nc(SCC(=O)O)n2Cc2ccc(F)cc2)n(C)c1=O	-2.28% (inactive)
CC(C)CNc1nc2c(c(=O)[nH]c(=O)n2C)n1CC(C)O (stereo not given)	5.13% (inactive)
Cc1cccc(NC(=O)CSc2nc3[nH]ncc3c(=O)[nH]2)c1	0.57% (inactive)
O=C(Cc1cccs1)Nn1c(-c2cccc([N+](=O)[O-])c2)nc2ccccc2c1=O	13.2% (inactive)
CCN(CC)S(=O)(=O)c1ccc(C)c(NS(=O)(=O)c2cccc(C#N)c2)c1	-6.36% (inactive)
CCc1ccc(NS(=O)(=O)c2ccc(Cl)cc2)cc1	1.55% (inactive)
COc1cc(Nc2ccnc(Nc3ccc(N4CCOCC4)cc3)n2)cc(OC)c1OC	31.6% (active)
O=c1[nH]c(=S)[nH]c(O)c1C=Nc1ccc(F)c(Cl)c1	5.32% (inactive)
CN1CC(=O)N2CCN(C(=O)OCc3ccccc3)C[C@@H]2C1=O	1.78% (inactive)
CC(=O)NC(CC(=O)O)c1ccc(F)cc1 (stereo not given)	3.48% (inactive)
O=C(COc1ccc(Br)cc1CO)NCC(F)(F)F	5.45% (inactive)
CN(C)c1cccc(Nc2cc(C(=O)Nc3ccc(N4CCOCC4)cc3)ccn2)c1	-10.4% (inactive)
Cc1ccc(C2=NC(c3cc(Br)ccc3F)NC(c3cc(Cl)ccc3O)C2)cc1 (stereo not given)	6.67% (inactive)
COCCNC(=O)c1cc2c(=O)n3ccccc3nc2n(CCc2ccccc2)c1=N	3.06% (inactive)
COc1ccc(-c2noc(N3CCC(C(=O)NCCCN4CCN(C)CC4)CC3)n2)cc1	3.82% (inactive)
Cc1ccc(S(=O)(=O)Cn2nnnc2CN2CCN(c3ccccc3F)CC2)cc1	8.39% (inactive)
COc1cc(/C=N/N=C2/NC(=O)CS2)ccc1OC(=O)c1ccccc1C	-7.49% (inactive)
O=C(COc1ccc(CO)cc1)Nc1ccc(Cl)c(Cl)c1	-3.53% (inactive)
CC(=O)Cn1c(=O)c2c(nc3n2CCCN3c2ccc(Br)cc2)n(C)c1=O	8.64% (inactive)
c1cncc(Nc2nc(NC3CC3)c3ncn(C4CCCCC4)c3n2)c1	-7.65% (inactive)
CN(CC(=O)Nc1cccc2c1CCCC2)S(=O)(=O)c1ccc(Cl)cc1	-16% (inactive)
CCOc1ccccc1-c1cc(C(=O)N2CCOCC2)c2ccccc2n1	-4.4% (inactive)

SMILES	activation
Cc1cc(N2CCOCC2)ccc1C=C1C(=O)c2ccccc2C1=O	1.45% (inactive)
CCOC(=O)c1cc2cc(-c3c(C)oc4cc(OC(C)=O)ccc4c3=O)ccc2o1	-2.06% (inactive)
CC(C)CCSc1nc2c(c(=O)n1Cc1ccco1)C1(CCCCC1)Cc1ccccc1-2	-4.2% (inactive)
CCN1CCCC1CNc1nc(=S)[nH]c2ccccc12 (stereo not given)	-5.74% (inactive)
CO[C@@H]1COC(=O)[C@@H](C)COC(=O)[C@H](C)NC(=O)C/C=C/[C@H]1C	10.4% (inactive)
COc1ccc(OC)c(NC(=O)CN(c2cccc(C)c2C)S(C)(=O)=O)c1	-9.68% (inactive)
COc1cc2nc(-c3cccc(C(C)=O)c3)nc(Nc3ccc(N4CCOCC4)cc3)c2cc1OC	1.25% (inactive)
O=C(c1cc([N+](=O)[O-])ccc1NC1CCCCC1)N1CCOCC1	-18.9% (inactive)
CS(=O)(=O)N(CC(=O)Nc1ccc(F)cc1F)c1ccc(F)cc1	-2.79% (inactive)
O=C(CCn1cnc2c(cnn2-c2ccc(F)cc2)c1=O)NCCC1=CCCCC1	1.14% (inactive)
O=[N+]([O-])c1ccc2ncnc(Nc3cccc(C(F)(F)F)c3)c2c1	9% (inactive)
O=C(/C=C/Nc1ccccc1NS(=O)(=O)c1ccc([N+](=O)[O-])cc1)c1ccco1	-7.75% (inactive)
COc1ccc(OC)c(S(=O)(=O)Oc2ccc(Cl)c3cccnc23)c1	14.7% (inactive)
Cc1ccc[n+](-c2ncnc(N)c2[N+](=O)[O-])c1	-3.57% (inactive)
CCCCOC(=O)C1=C(C)NC2=C(C(=O)CCC2)C1c1cccc([N+](=O)[O-])c1 (stereo not given)	-13.7% (inactive)
COCCNC(=O)CSc1nccn1Cc1ccco1	5.14% (inactive)
CCN1/C(=C/c2ccc3cc(C)ccc3[n+]2CC)Sc2ccc(-c3ccccc3)cc21	0.91% (inactive)
O=C(CCc1ccccc1)Nc1cccc(C(=O)N2CCOCC2)c1	-6.29% (inactive)
CCN(CC)c1nc(Nc2cc(OC)c(OC)c(OC)c2)nc(N2CCOCC2)n1	-4.38% (inactive)
COc1ccc2c(c1)C=C(CN1CCN(CC3CCCCC3)C(CCO)C1)CO2 (stereo not given)	10.3% (inactive)
CCOc1ccc(C(=O)Nc2nnc(CC)s2)cc1[N+](=O)[O-]	-8.62% (inactive)
Cc1ccc(C(C)C)c(OCCCn2ccnc2)c1	0.47% (inactive)
O=C(Nc1ccc(NC(=O)c2cccc3c(Br)cccc23)cc1)c1ccco1	16.8% (inactive)

SMILES	activation
C/C(=N/N1CCN(Cc2ccc(C)cc2C)CC1)c1ccc([N+](=O)[O-])cc1	-0.84% (inactive)
COc1ccc(NC(=S)N2CCN(S(=O)(=O)c3ccc(F)cc3)CC2)c(OC)c1	-3.67% (inactive)
COc1ccc(Nc2nc(-c3ccc(F)cc3)cs2)c(OC)c1	5.77% (inactive)
CCOC(=O)C1=C(CC)OC(N)=C(C#N)C1c1ccc(C(F)(F)F)cc1 (stereo not given)	-9.1% (inactive)
Cc1ccc2cc(C#N)c(SCCO)nc2c1	-5.53% (inactive)
C#CCOc1ccc(Br)cc1/C=C1\NC(=S)N(C)C1=O	-3.86% (inactive)
CC12CCC(C(=O)Nc3ncc(Cl)cc3Cl)(CC1=O)C2(C)C (stereo not given)	-5.44% (inactive)
O=C(Cc1cccs1)NCCC1=CCCCC1	0.59% (inactive)
COc1ccc([N+](=O)[O-])cc1NC(=O)C1CC(Cl)=CCC1C(=O)O (stereo not given)	-0.8% (inactive)
Cc1nc2cc(C(=O)NCc3ccc4c(c3)OCO4)ccc2n1-c1ccc(OCc2ccccc2)cc1	-11.3% (inactive)
CC(C)C(=O)NNS(=O)(=O)c1ccc([N+](=O)[O-])cc1	0.04% (inactive)
COc1ccc(C=C(C#N)C#N)c(CSc2ccccn2)c1	14.8% (inactive)
OCCC1CN(Cc2ccc3cc(F)ccc3n2)CCN1C1CCCC1 (stereo not given)	11.7% (inactive)
CCc1nnc2n1N(C(C)=O)C(c1ccc3c(c1)CCCC3)=C(C(C)=O)S2	3.36% (inactive)
COc1cccc(-c2nnc(NC(=O)CSc3ccccc3)o2)c1	6.53% (inactive)
c1ccc(-c2ccc(OCCCNCCN3CCOCC3)cc2)cc1	-6.67% (inactive)
CC(C)c1ccc(Nc2nccn3c(-c4cccc(CO)c4)cnc23)cc1	15.7% (inactive)
CSc1nc(N)nc2nc[nH]c12	-1.61% (inactive)
Cc1cc(CN(C)Cc2ccc(OCC(O)CN(C)Cc3ccccc3)cc2)n[nH]1 (stereo not given)	-0.59% (inactive)
CN1C(=O)c2ccc(N3C(=O)c4cccc([N+](=O)[O-])c4C3=O)cc2C1=O	-8.76% (inactive)
COc1ccccc1NC(=O)NCc1nc(-c2ccc(OC)c(OC)c2)no1	-3.49% (inactive)
COC(=O)NNC(=S)Nc1cc(S(=O)(=O)N(C)C)ccc1C	-12.9% (inactive)
CC1(c2ccccc2NC(=O)c2ccc([N+](=O)[O-])cc2)CC1	0.99% (inactive)

SMILES	activation
Cc1cc(Nc2ccc(F)cc2)n2cnnc2n1	-9.37% (inactive)
Clc1ccccc1C1C=C(c2ccc(I)cc2)Nc2nnnn21 (stereo not given)	-6.17% (inactive)
O=C(CN1C(=O)S/C(=C\c2ccc(Cl)s2)C1=O)Nc1ccccc1F	-11% (inactive)
Cc1ccc(-c2nnc(N3CCOCC3)c3ccccc23)cc1S(=O)(=O)N1CCN(C)CC1	-11.5% (inactive)
CCOc1ccc(N2C(=O)C3C4c5ccccc5C(C(C)O)(c5ccccc54)C3C2=O)cc1 (stereo not given)	-4.77% (inactive)
COc1ccc(C2=NN(C(=O)c3cc(OC)c(OC)c(OC)c3)C(c3ccc(Cl)cc3)C2)cc1OC (stereo not given)	10.6% (inactive)
CCOc1cc(C2C3=C(CCCC3=O)NC3=C2C(=O)CCC3)cc(Br)c1OCC	8.25% (inactive)
C=C(C)CSc1nc2sc3c(c2c(=O)n1-c1ccc(OC)cc1)CC(C)(C)OC3	13.8% (inactive)
CCC(=O)Nc1cc(C(=O)O)ccc1C	0.03% (inactive)
Cc1nc2nc(SCc3ccc([N+](=O)[O-])cc3)nn2c(C)c1Cc1c(F)cccc1Cl	15.8% (inactive)
COc1ccc(-c2cc(N)n(S(=O)(=O)c3ccccc3)n2)c(OC)c1	-9.92% (inactive)
CC(=O)Nc1nnc(CCOCC(C)OCCc2nnc(NC(C)=O)s2)s1 (stereo not given)	12.3% (inactive)
CC1(C(=O)Nc2cccc(C(F)(F)F)c2)CC2c3ccccc3C1c1ccccc12 (stereo not given)	0.35% (inactive)
CCc1ccc(-c2ccc(C3CCC(CC)CC3)cc2)nc1 (stereo not given)	-6.15% (inactive)
O=C(Cn1c(=O)n(Cc2cccs2)c(=O)c2cccnc21)Nc1ccc(F)cc1	-1.72% (inactive)
CCOC(=O)C1=CN(C)C=C(C(=O)OCC)C1c1ccc(OC)cc1	7.33% (inactive)
COc1ccc(C2(C)NC(=O)N(CC(=O)Nc3ccc4ccccc4c3)C2=O)cc1 (stereo not given)	5.1% (inactive)
CCCCOc1ccccc1CNCC	0.16% (inactive)
COc1ccccc1C1C(C(N)=O)=C(C)Nc2nc(CCCO)nn21 (stereo not given)	-6.42% (inactive)
O=C(CC1C(=O)NCCN1Cc1ccc2ccccc2c1)NCCCn1cccn1 (stereo not given)	1.24% (inactive)
O=C1CCC(CCNCCOc2ccccc2)N1CCc1ccccc1 (stereo not given)	12.1% (inactive)
